Assay outcomes: PubChem BioAssay, National Center for Advancing Translational Sciences (NCATS)
D2 PAM-1: positive allosteric modulators of human D2 dopamine receptor; P14416; HEK293 T-REx D2, calcium flux, EC20 dopamine potentiation; potentiation, % at 10 µM; 340,000 compounds, 0.34% hits; AID 485347;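 active = potentiation over 3 SD above the plate norm, cut at about 30% in these data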; note: 0% is about no effect
Target sequence (P14416 whole entry, looked up): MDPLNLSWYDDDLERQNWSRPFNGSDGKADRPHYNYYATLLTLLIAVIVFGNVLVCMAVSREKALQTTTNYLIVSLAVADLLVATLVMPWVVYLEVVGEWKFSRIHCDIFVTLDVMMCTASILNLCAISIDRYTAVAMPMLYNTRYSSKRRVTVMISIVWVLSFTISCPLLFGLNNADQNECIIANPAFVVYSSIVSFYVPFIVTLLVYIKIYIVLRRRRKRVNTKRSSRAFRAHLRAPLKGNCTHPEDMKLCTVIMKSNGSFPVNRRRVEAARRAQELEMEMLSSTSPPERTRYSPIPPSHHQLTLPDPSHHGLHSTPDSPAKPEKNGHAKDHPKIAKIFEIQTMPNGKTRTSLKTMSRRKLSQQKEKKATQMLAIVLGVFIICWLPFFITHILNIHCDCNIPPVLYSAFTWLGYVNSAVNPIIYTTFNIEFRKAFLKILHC
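Using a no-wash calcium dye in inducible, force-coupled HEK293 Trex cells expressing D2, we tracked fluorescence each second for 180 s after compound, then for 180 s after EC20 dopamine to detect augmented signalling.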
D2 ag-1: agonists of human D2 dopamine receptor (beta-arrestin). DiscoveRx PathHunter D2 beta-arrestin, luminescence, 90 min; 100% = 57 uM dopamine signal. activation, % (concentration not given with the values). 360,000 compounds, 0.084% hits. AID 624465; in the data active = activation above about 40%
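DiscoveRx PathHunter D2 beta-arrestin cells (2,100/well) attached overnight, then compound-stimulated 90 min at 37 C in HBSS/10 mM HEPES/0.1% Tween-20 buffer; beta-galactosidase complementation read by luminescence after 1 h at ambient temperature. Dopamine 57 uM final (EC100) as control.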
D2 antagonist: D2 dopamine receptor (human) antagonism | P14416 | HEK293 TREx D2 cells, calcium flux, dopamine EC80 | inhibition, % at 10 µM | 340,000 compounds, 2% hits; in the data active = inhibition above about 30%; inactive = below that, where a call was filed; note: 0% is about no effect
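HEK293 T-REx D2 cells, tet-induced, calcium dye no-wash. Cpd pintool add, 180 s kinetic, then EC80 DA, 180 s kinetic. Ca flux read.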
D2 PAM-2: human D2 receptor positive allosteric modulation; P14416; DiscoveRx D2 beta-arrestin cells, luminescence, 90 min; 100% = 57 uM dopamine signal; potentiation, % (concentration not given with the values); 360,000 compounds, 0.23% hits; AID 624464; in the data active = potentiation above about 50%
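PathHunter D2 cells, attached overnight at 37 deg C, received compound in DMSO plus dopamine at EC20 (50 nM final) for 90 min at 37 deg C. Beta-arrestin recruitment was read as luminescence after 1 h with detection reagent at ambient temperature.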
D2 ag-2: D2 dopamine receptor (human) agonism; P14416; 340,000 compounds, 0.53% hits; HEK293 T-REx D2 cells, calcium flux agonist mode; activation, % at 2 µM;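 active = activation over 3 SD above normal in the single-dose calcium agonist read, cut at about 30% in these data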; note: 0% is about no effect
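HEK293 Trex D2 cells, tetracycline-induced, o/n 30 C 5% CO2; no-wash Ca dye, RT 30–90 min; 10-cycle baseline, 23 nl cpd added, kinetic Ca read 180 s; agonist hits = positive Ca response.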
An asterisk follows results filed as active. Only some compounds are listed: those with a hit (about 2.4% of all), similar ones and a draw of the others.

`c1cc2c3c(cccc3c1)NC1(CCC3(CC1)Nc1cccc4cccc(c14)N3)N2` gave D2 PAM-1 -4, D2 ag-1 0, D2 antagonist -8, D2 PAM-2 71* and D2 ag-2 4.
Screening Oc1ccc(/C=N/N2CCCCC2)c(O)c1O returned D2 ag-1 2 and D2 PAM-2 9.
For COc1ccc(NC(=O)C(c2ccc(C)cc2)N(C)C(=O)CNC(C)=O)cc1 (stereo not drawn) the results were D2 PAM-1 -5, D2 ag-1 1, D2 antagonist 5, D2 PAM-2 -4 and D2 ag-2 -1.
CS(=O)(=O)c1ccc(Cl)c(S(=O)(=O)NCc2ccccc2)c1 was read as D2 PAM-1 -4, D2 ag-1 1, D2 antagonist 35*, D2 PAM-2 -11 and D2 ag-2 1.
For CCOC(=O)c1c(S(=O)(=O)N2CCC(C(=O)NCc3cccc(OC)c3)CC2)c(C)n(C)c1C the results were D2 ag-2 0.
For CC1=C(C(=O)Nc2ccccc2)C(c2cccs2)n2nnnc2N1 (stereo not drawn) the results were D2 PAM-1 2, D2 ag-1 -2, D2 antagonist 36*, D2 PAM-2 -8 and D2 ag-2 -1.
For Cc1ccc(NC(=O)COC(=O)Cc2cccs2)cc1S(=O)(=O)N1CCOCC1 the results were D2 PAM-1 -7, D2 ag-1 inconclusive, D2 antagonist -22, D2 PAM-2 -16 and D2 ag-2 0.
For COc1ccc(C(CNC(=O)c2ccc(C)c(S(=O)(=O)Nc3ccccc3OC)c2)N2CCCC2)cc1 (stereo not drawn) the results were D2 PAM-1 -15, D2 ag-1 -3, D2 antagonist 49*, D2 PAM-2 -23 and D2 ag-2 -1.
Screening COc1ccc(N2CCC(CNS(=O)(=O)c3cccc(C(F)(F)F)c3)C2)cc1 (stereo not drawn) returned D2 ag-1 2, D2 antagonist 38*, D2 PAM-2 -7 and D2 ag-2 4.
For Cc1c(C(=O)Nc2ccc(S(=O)(=O)Nc3ncccn3)cc2)oc2ccccc12 the results were D2 PAM-1 22, D2 ag-1 0, D2 antagonist 46*, D2 PAM-2 -3 and D2 ag-2 0.
Screening COc1cc2c(C(=O)NCCCN3CCN(c4cccc(Cl)c4)CC3)cn(C)c(=O)c2cc1OC returned D2 PAM-1 -26, D2 ag-1 3, D2 antagonist -7, D2 PAM-2 -31 and D2 ag-2 4.
For COc1ccccc1NC(=O)c1nnn(CC(=O)Nc2cccc(SC)c2)c1N the results were D2 PAM-1 35*, D2 ag-1 -2, D2 antagonist -6, D2 PAM-2 -11 and D2 ag-2 -1.
Screening CCc1ccc(S(=O)(=O)c2nnn3c2nc(NC(C)C)c2cc(Cl)ccc23)cc1 returned D2 PAM-1 -6 and D2 ag-2 0.
For O=C(CCS(=O)(=O)c1cc(Br)cc2c1N(C(=O)C1CC1)CC2)N1CCN(c2ccccc2)CC1 the results were D2 PAM-1 0.
`Cn1c(CN2CCCCC2)c(C#N)c2ccccc21` gave D2 PAM-1 -23, D2 ag-1 -4, D2 antagonist 46*, D2 PAM-2 -22 and D2 ag-2 -1.
CCN(CC1CCCO1)C(=O)c1cc(COc2cc(C)c(Cl)c(C)c2)on1 (stereo not drawn) was read as D2 PAM-1 8, D2 ag-1 6, D2 antagonist 1, D2 PAM-2 -6 and D2 ag-2 1.
Cc1cc(O)c(C(C)C)cc1NC(=O)Nc1ccc([N+](=O)[O-])cc1 was read as D2 ag-1 -3 and D2 PAM-2 -18.
`O=C(c1ccc(S(=O)(=O)N2CCCC2)cc1)N(c1ccc(F)cc1)C1C=CS(=O)(=O)C1` (stereo not drawn) gave D2 PAM-1 8, D2 ag-1 0, D2 antagonist 2, D2 PAM-2 -4 and D2 ag-2 0.
`CCn1cc(C(=O)NCc2ccccc2)c(=O)c2cc(S(=O)(=O)N3CCCCCC3)ccc21` gave D2 PAM-1 -2 and D2 ag-2 1.
